Source: PubChem
KB-3-1 cytotox = KB-3-1 parental cell cytotoxicity; Potency, µM (doses to about 46.1 µM), usual class: cytotoxic; KB-3-1 viability, CellTiter-Glo ATP luminescence, 72 h; actives 1.4% (n = 400,000); note: % is set by controls: 0 for no effect and ±100 for the full control effect; nearly all actives have a fitted effect of over 60% in size
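72 h, 37 °C compound treatment of KB-3-1 parental cells; CellTiter-Glo added, 10 min, luminescence read. Data corrected against DMSO-only plates and normalized before curve fitting.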
KB-V1 MDR tox = KB-V1 MDR subline cytotoxicity | KB-V1 MDR cells viability, CellTiter-Glo, 72 h | Potency, µM (highest dose often 46.1 µM), most hits filed as cytotoxic | actives 3.4% (n = 400,000) | AID 1347076; note: % is set by controls: 0 for no effect and ±100 for the full control effect; nearly all actives have a fitted effect of over 60% in size
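Cytotoxicity via CellTiter-Glo luminescence after 72 h compound exposure at 37 degrees C. Cells: drug-selected KB-V1 line, DMEM phenol-red free plus 10% FBS. Compounds tested at multiple concentrations; normalized data fitted to concentration-effect curves.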
HT1080 IDH1KD tx = kills HT-1080 cells with IDH1 knockdown; HT-1080 IDH1 knockdown viability, ATP luminescence, 48 h; Potency, µM (doses to about 46.1 µM), for the others: at the highest dose activity, negative = toxicity, hits mostly cytotoxic; actives 2% (n = 360,000); AID 686971;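 note: 0% = DMSO wells and -100% = cell-free medium wells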
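After a 2 h attachment period, IDH1KD HT-1080 cells took pin-transferred compound for 48 h at 37 °C; ATP-based luminescence after 10 min room-temperature reagent incubation reported viability.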
ATXN2 expr inh = ATXN2 expression inhibition | actives 0.72% (n = 360,000) | HEK-293 ATXN2-luciferase reporter, luminescence, 24 h | Potency, µM (titrated, usually from 57 µM), for the others: at the highest dose activity change, negative = inhibition, usual class: inhibitors; note: % is set by controls: 0 for no effect and ±100 for the full control effect; nearly all actives have a fitted effect of over 55% in size
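ATXN2-luciferase reporter cells (luciferase flanked by upstream and downstream ATXN2 gene portions) were treated 24 h at 37 °C with compounds at up to 57 uM. SteadyGlo luminescence gave expression; GF-AFC fluorescence gave viability.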
ATXN viability = viability counter-screen for ATXN expression inhibitors | Potency, µM (highest dose often 56.7 µM), most hits filed as cytotoxic | actives 0.49% (n = 400,000) | AID 651635 | S2 cells (HEK-293 line with an ATXN2-luciferase reporter) viability, CellTiter-Fluor protease fluorescence, 24 h; note: nearly all actives have a fitted effect of over 40% in size
HT1080-NT tox = kills 2HG-producing HT-1080-NT fibrosarcoma cells; HT-1080-NT fibrosarcoma viability, CellTiter-Glo ATP luminescence, 48 h; Potency, µM (titrated, usually from 46.1 µM), without a hit: at the top dose activity, negative = less viability, actives largely listed as cytotoxic; actives 1.6% (n = 360,000); AID 686970;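 note: NT is the 2HG producing partner of a matched IDH1 knockdown line; 0% = DMSO-treated cells and -100% = media-only wells without cells; nearly all actives have a fitted effect of over 55% in size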
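Fibrosarcoma NT cells, 750 per well in 5% FBS RPMI, were exposed to compound for 48 hours. Viability: CellTiter-Glo luminescence.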
Numbers without * were called inactive; i = inactive; ? = inconclusive; / = no result shown. Shown are actives, neighbours in structure and some others; about 6.2% of the full set was active somewhere. Calls come from the whole dose curve; as a rule, active = well fitted curve in the direction sought with a large enough effect; inconclusive = small, poorly fitted or top-dose-only effect, or another doubt; inactive = no such curve, though single readings can be large; an effect the other way counts as inactive or inconclusive. Potency is the fitted concentration of half-maximal effect.

SMILES	KB-3-1 cytotox	KB-V1 MDR tox	HT1080 IDH1KD tx	ATXN2 expr inh	ATXN viability	HT1080-NT tox
COc1ccc(CC2(CO)CCN(CC3=Cc4cc(Cl)ccc4OC3)CC2)cc1	?	i	23.1µM*	?	?	14.6µM*
CCOC(=O)N1CCC(NC(=O)c2cnn(-c3ccc(OC)cc3)c2C2CCN(C(=O)OC(C)(C)C)CC2)CC1	i	i	/	/	/	/
CCOC(=O)c1c(NC(=O)c2c(-c3ccccc3)noc2C)sc(C)c1-c1ccccc1	2.06µM*	6.51µM*	?	-33.5%	i	-29.1%
COc1cccc(/C=N/Nc2nnc(C)n2N)c1O	i	i	20.6µM*	-0.5%	i	?
CCOc1ccc2nc(N(CCCN(C)C)C(=O)c3ccc(S(=O)(=O)N4CCc5ccccc5C4)cc3)sc2c1	i	?	?	-35.7%	i	?
O=C(NCCc1c[nH]c2ccccc12)C(=O)c1c[nH]c2ccccc12	?	i	?	/	?	?
COc1ccc(-n2nc(C(=O)NCC(=O)NCC3CCCO3)c3ccccc3c2=O)cc1Cl (centres undefined)	i	9.2µM*	-3.6%	-1.2%	i	-9.7%
CC1(C)O[C@@H]2C[C@H]3[C@@H]4CCC5=CC(=O)C=C[C@]5(C)[C@@H]4[C@@H](O)C[C@]3(C)[C@]2(C(=O)CO)O1	/	/	/	-1.6%	i	/
CCOC(=O)c1c(C)[nH]c(C)c1C(=O)CSc1nc2ccccc2c(=O)n1-c1ccc(CC)cc1	23.1µM*	7.31µM*	-19.2%	?	i	-19.3%
COc1cc(NC(=O)c2cc(-c3ccc4c(c3)OCO4)on2)cc(OC)c1OC	i	?	5.8µM*	-15.1%	i	8.2µM*
Cc1cccc(-n2cnc3cc(C(=O)N4CCc5ccccc54)ccc32)c1	i	13µM*	5.3%	5.3%	i	8.5%
O=C1c2ccccc2C(=O)c2[nH]cnc21	i	i	-26.3%	/	?	?
CC(=O)Oc1ccc(-c2csnn2)cc1	i	i	6.5%	0.8%	i	8.6%
CNc1nc(NCc2ccccc2)c2ccccc2n1	?	i	?	?	i	?
CCc1ccc(C(=O)C(C)OC(=O)Cc2n[nH]c(=O)c3ccccc23)cc1 (centres undefined)	9.2µM*	?	13µM*	-20.7%	i	?
O=C1c2cccc3cccc(c23)C(=O)N1OS(=O)(=O)c1ccc(Cl)cc1	i	i	12.1%	-6.7%	i	-14.9%
CCOC(=O)N1CCN(S(=O)(=O)c2ccc(F)c(C(=O)Nc3cccc(Cl)c3C)c2)CC1	i	3.26µM*	-17.9%	-28.8%	i	-7.9%
Cc1ccc(NC(=O)COc2ccc3oc4c(c3c2)CCCC4)c(C)c1	i	?	/	-13.7%	i	/
Cc1ccc(S(=O)(=O)NCC(=O)N(c2ccccc2)C(C(=O)NCc2ccccc2)c2ccco2)cc1 (centres undefined)	i	2.31µM*	-3.9%	-14.3%	i	-1.9%
CCOC(=O)N1CCN(C(=O)CCSc2ccc(C)cc2)CC1	i	i	-4.0%	24.8%	i	0.5%
NC(=O)c1ccccc1NC(=O)CN1CCN(Cc2ccc(Cl)cc2Cl)CC1	?	?	-3.1%	-23.0%	i	0.2%
Cc1[nH]c2ccc(-c3nnc(SCC(=O)c4ccccc4F)o3)cc2c1C	i	20.6µM*	-11.9%	15.3%	i	-13.1%
COc1ccc(/C=c2\[nH]c(=O)/c(=C/c3ccc(OC)cc3)[nH]c2=O)cc1	i	i	/	/	/	/
COc1ccc(NC(=O)/C(Cl)=C(/Cl)S(=O)Cc2ccccc2)cn1 (centres undefined)	5.8µM*	8.2µM*	1.46µM*	2.82µM*	4.47µM*	5.8µM*
O=C(Nc1nccs1)[C@@H]1CC=C[C@@H]2CCN(C3CC3)C(=O)[C@@H]21	i	i	/	/	/	/
SMILES	KB-3-1 cytotox	KB-V1 MDR tox	HT1080 IDH1KD tx	ATXN2 expr inh	ATXN viability	HT1080-NT tox
COc1cccc(C2=NOC(C(=O)Nc3cc(OC)c(OC)c(OC)c3)C2)c1 (centres undefined)	i	20.6µM*	-28.8%	-16.9%	i	0.3%
COc1ccc(Cc2nnc(NC(=O)Nc3ccccc3OC)s2)cc1	?	i	-7.5%	-15.2%	i	-28.2%
O=C(COc1ccccc1)N(CCc1ccccc1)c1nc(-c2ccc(F)cc2)cs1	i	14.6µM*	21.3%	-2.4%	?	18.6%
COc1ccccc1N1CCN(C(c2ccccc2)c2nnnn2Cc2ccccc2)CC1 (centres undefined)	?	i	/	/	/	/
c1ccc(OCCNc2nc(NCC3CC3)nc3ccsc23)cc1	i	?	?	-33.8%	?	20.6µM*
O=C(CCCc1nc2ccccc2s1)N1CCN(c2ccccc2)CC1	i	i	15.5%	3.4%	i	6.7%
COC(=O)c1cn(NC(=O)C2CCC(C)CC2)c(=O)c2ccccc12 (centres undefined)	i	i	-6.7%	3.9%	i	-16.3%
COc1ccccc1Nc1nnc(SCC(=O)Nc2nc(-c3ccc(F)cc3)cs2)s1	i	i	?	/	?	23.1µM*
CCc1c(C)[nH]n(-c2nc(-c3cccc([N+](=O)[O-])c3)cs2)c1=O	?	16.4µM*	-0.6%	-12.0%	i	2.4%
CCOc1cc(CNC(=O)Cn2c(-c3cccs3)cc3cc(F)ccc32)ccc1OC	i	11.6µM*	/	-15.5%	?	/
O=C(NN1C(=O)C2C3c4ccccc4C(c4ccccc43)C2C1=O)c1ccc(Cl)cc1 (centres undefined)	i	16.4µM*	-0.1%	-19.7%	i	-4.8%
COCC(=O)Nc1cc(C(=O)NC2Cc3ccccc3C2)cc2nc(-c3cccnc3)n(C)c12	/	/	/	/	i	/
O=C(Cn1cnc([N+](=O)[O-])c1)c1ccc(Cl)cc1	i	?	8.1%	7.7%	i	8.6%
COc1cc(-c2cnc3c(NC=O)cc(-c4cccc(C(F)(F)F)c4)cn23)cc(OC)c1OC	?	23.1µM*	?	28.2µM*	?	?
O=C(COc1ccc(Cl)cc1Cl)NCc1ccco1	i	i	4.7%	57.9%	i	10.6%
Cc1ccc2cc(N)ccc2n1	i	i	6.6%	-8.0%	i	9.0%
CCCCSc1nc(C)cc(SCC(=O)N/N=C/c2cccc(OC)c2O)n1	?	i	?	7.08µM*	?	?
CCOC(=O)c1c(C)[nH]c(C)c1C(=O)CSc1nc2ccccc2[nH]1	i	23.1µM*	-13.5%	3.4%	i	-1.4%
Nc1nc2ncn(COCCO)c2c(=O)[nH]1	i	i	/	/	/	/
Cc1oc(-c2ccccc2NC(=O)c2ccccn2)nc1CNC(=O)c1cccc(C#CC(C)(C)O)c1	/	/	/	/	i	/
